# In the supplement of paper PMC4683952:
# Structures can show the parent of a compound that is named as a salt. About 50 (4%) of roughly 1,200 compounds showed activity. Rule as the data show it: all actives reach 1.3 or more but so do some inactives. Only a selection was taken, and actives are over-represented in it overall.
# System: Lgr5 (MarsCy1-Lgr5-EGFP, U2OS)
# Assay: cell-surface Lgr5 expression (SCi1 fluorescence, background-subtracted) relative to WT DMSO (fold of DMSO control); higher = more Lgr5 at the plasma membrane, active = hit call of the paper
# Settings: U2OS MarsCy1-Lgr5-EGFP stable; treatment time: overnight; 16 µM; library: Johns Hopkins Clinical Compound Library
row,SMILES,cell-surface Lgr5 expression
1,COc1cc(C2c3cc4c(cc3C(O)C(CO)C2C(=O)O)OCO4)cc(OC)c1OC.COc1cc(C2c3cc4c(cc3C(O)C(CO)C2C(=O)O)OCO4)cc(OC)c1OC.COc1cc(C2c3cc4c(cc3C(O)C3COC(=O)C23)OCO4)cc(OC)c1OC.COc1cc(C2c3cc4c(cc3C(O)C3COC(=O)C23)OCO4)cc(OC)c1OC (stereo unspecified) [Podophyllum resin],1.55 (active)
2,CC(N)C(O)c1ccccc1 (stereo unspecified) [Norephedrine Hydrochloride (Phenylpropanolamine)],1.19 (inactive)
3,C=C[C@H]1CN2CC[C@H]1C[C@@H]2[C@@H](O)c1ccnc2ccccc12 [Cinchonine sulfate],1.25 (inactive)
4,CCN(CC)C(=O)N[C@H]1C=C2c3cccc4[nH]cc(c34)C[C@H]2N(C)C1 [Lisuride],1.1 (inactive)
5,[S]=[Sb][S][Sb]=[S] [Antimony (III) sulfide],1.26 (inactive)
6,NC(=O)CN1CC(O)CC1=O (stereo unspecified) [Oxiracetam],1.36 (active)
7,COc1ccc(O)c(C(C)(C)C)c1.COc1ccc(O)cc1C(C)(C)C [Butylated hydroxyanisole],1.15 (inactive)
8,C=CCN1C[C@H](C(=O)N(CCCN(C)C)C(=O)NCC)C[C@@H]2c3cccc4[nH]cc(c34)C[C@H]21 [Cabergoline],0.958 (inactive)
9,ClC1=C(Cl)C2(Cl)C(CBr)CC1(Cl)C2(Cl)Cl (stereo unspecified) [Bromocyclen],1.24 (inactive)
10,C[C@]12Cc3c[nH]nc3C[C@@H]1CC[C@@H]1[C@@H]2CC[C@@]2(C)[C@H]1CC[C@]2(C)O [Stanozolol],1.03 (inactive)
11,"C[C@]12CCC(=O)C(O)=C1CC[C@@H]1[C@@H]2CC[C@]2(C)C(=O)CC[C@@H]12 [Formestane (4-Androsten-4-ol-3,17-dione)]",1.18 (inactive)
12,"C[C@]12CC[C@H](O)CC1=CC[C@@H]1[C@@H]2CC[C@]2(C)C(=O)CC[C@@H]12 [Prasterone (DHEA, dehydroepiandrosterone)]",1.33 (active)
13,C=C1C[C@@H]2[C@H](CC[C@]3(C)C(=O)CC[C@@H]23)[C@@]2(C)C=CC(=O)C=C12 [Exemestane],1.48 (inactive)
14,C[C@]12CC[C@H](O)CC1=CC[C@@H]1[C@@H]2CC[C@]2(C)C(=O)CC[C@@H]12 [Prasterone (dehydroisoandrosterone)],1.09 (inactive)
15,C=CCN=C=S [Allyl isothiocyanate],0.99 (inactive)
16,N[C@@H](Cc1ccc(N(CCCl)CCCl)cc1)C(=O)O [Melphalan],1.14 (inactive)
17,CC(C)(C)NCC(O)c1ccccc1Cl (stereo unspecified) [Tulobuterol],1.42 (active)
18,CN(C)C(=O)Oc1cc(OC(=O)N(C)C)cc(C(O)CNC(C)(C)C)c1 (stereo unspecified) [Bambuterol],1.21 (inactive)
19,C1CN1c1nc(N2CC2)nc(N2CC2)n1 [Triethylenemelamine],1.39 (inactive)
20,[O-][n+]1ccccc1[S-].[O-][n+]1ccccc1[S-].[Zn+2] [Pyrithione zinc (1-Hydroxypyridine-2-Thione Zinc Salt)],0.923 (inactive)
21,CN1C[C@H](C(=O)N[C@]2(C)O[C@@]3(O)[C@@H]4CCCN4C(=O)[C@H](Cc4ccccc4)N3C2=O)C[C@@H]2c3cccc4[nH]cc(c34)C[C@H]21 [Dihydroergotamine methanesulfonate],0.612 (inactive)
